Laboratory results from ChEMBL document CHEMBL3988442, “University of Dundee, Small-Polar-MMV Screening Library” (2021).
For some assays here: Entries with a potency or affinity are not part of this list.

Assays:
Design in all cases: scale not given: direction of the effect not stated beside the values
[1] = biological target: Protein translocase subunit SecA (Escherichia coli (strain K12)) (UniProt P10408); assay: Assay to Identify E. coli SecA ATPase Inhibitors; type: functional; settings: 30 µM
[2] = biological target: T1, Ubiquitin-activating enzyme e1, putative (Leishmania donovani (strain BPK282A1)) (UniProt E9BSI1); assay: Leishmania donovani Ubiquitin Activating Enzyme (LdE1); type: functional; settings: 30 µM
T1 sequence (whole entry): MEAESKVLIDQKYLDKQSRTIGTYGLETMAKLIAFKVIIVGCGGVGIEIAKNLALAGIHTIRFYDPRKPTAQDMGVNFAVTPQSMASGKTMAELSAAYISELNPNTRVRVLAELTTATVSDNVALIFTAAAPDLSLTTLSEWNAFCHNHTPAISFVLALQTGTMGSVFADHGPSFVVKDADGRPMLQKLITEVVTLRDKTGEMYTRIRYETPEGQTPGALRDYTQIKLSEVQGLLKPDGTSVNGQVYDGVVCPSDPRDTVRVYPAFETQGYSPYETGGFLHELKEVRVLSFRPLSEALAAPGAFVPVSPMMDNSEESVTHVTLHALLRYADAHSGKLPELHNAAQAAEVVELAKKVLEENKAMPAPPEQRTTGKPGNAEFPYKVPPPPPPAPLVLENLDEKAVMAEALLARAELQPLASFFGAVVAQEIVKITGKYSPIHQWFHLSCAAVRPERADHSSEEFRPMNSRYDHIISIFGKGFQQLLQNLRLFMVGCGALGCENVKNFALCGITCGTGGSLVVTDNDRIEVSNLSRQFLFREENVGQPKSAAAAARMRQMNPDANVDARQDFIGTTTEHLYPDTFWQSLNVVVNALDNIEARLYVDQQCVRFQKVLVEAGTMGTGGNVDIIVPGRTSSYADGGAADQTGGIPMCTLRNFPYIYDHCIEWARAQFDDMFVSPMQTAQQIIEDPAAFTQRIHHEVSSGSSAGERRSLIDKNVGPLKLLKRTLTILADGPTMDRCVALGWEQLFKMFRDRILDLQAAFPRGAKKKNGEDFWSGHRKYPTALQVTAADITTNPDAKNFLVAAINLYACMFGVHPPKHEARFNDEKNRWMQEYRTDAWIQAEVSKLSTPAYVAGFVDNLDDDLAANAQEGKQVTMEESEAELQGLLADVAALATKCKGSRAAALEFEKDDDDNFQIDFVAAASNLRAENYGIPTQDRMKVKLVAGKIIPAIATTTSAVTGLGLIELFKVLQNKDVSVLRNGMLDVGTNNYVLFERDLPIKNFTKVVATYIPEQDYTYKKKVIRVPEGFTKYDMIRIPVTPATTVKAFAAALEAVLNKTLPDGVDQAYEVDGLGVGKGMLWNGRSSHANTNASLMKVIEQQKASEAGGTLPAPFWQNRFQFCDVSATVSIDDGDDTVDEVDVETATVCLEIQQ

[3] = biological target: AMP-activated protein kinase, AMPK (Homo sapiens) (UniProt P54646+O43741+P54619+Q9UGJ0+Q9Y478+Q13131+Q9UGI9); assay: AMP-dependent Kinase enzyme assay. An in vitro enzyme assay that detects ADP turnover that is directly proportional to AMPK activity. This uses naive AMPK that is activated during the assay with MK-8722; type: functional; settings: 30 µM
[4] = biological target: Sialic acid-binding Ig-like lectin 9 (Homo sapiens) (UniProt Q9Y336); assay: Hs-Siglec9 ALPHAscreen SOP 20170721; settings: 10 µM
[5] = system: Trypanosoma cruzi; assay: Trypanosoma cruzi phosphomannomutase and mannose-1-phosphate guanylyltransferase assay; type: functional; settings: 10 µM
[6] = biological target: T2, Arginase-2, mitochondrial (Homo sapiens) (UniProt P78540); assay: in vitro enzyme assay to detect the production of urea directly proportional to the activity of Arginase II; type: functional; settings: 33.3 µM; also: in the data most compounds retested in dose-response had high values
T2 sequence (whole entry): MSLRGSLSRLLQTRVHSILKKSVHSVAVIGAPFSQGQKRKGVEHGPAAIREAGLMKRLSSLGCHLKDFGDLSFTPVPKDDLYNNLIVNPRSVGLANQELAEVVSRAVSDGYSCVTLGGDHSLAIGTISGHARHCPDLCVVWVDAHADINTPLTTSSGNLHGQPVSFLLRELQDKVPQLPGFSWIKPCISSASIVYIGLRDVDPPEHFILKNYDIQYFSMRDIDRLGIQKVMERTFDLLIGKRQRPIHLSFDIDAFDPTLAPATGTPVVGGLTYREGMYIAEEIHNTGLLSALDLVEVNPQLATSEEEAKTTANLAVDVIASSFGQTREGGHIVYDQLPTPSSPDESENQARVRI

[7] = biological target: T3, Proteasome subunit beta (Trypanosoma cruzi) (UniProt O96673); assay: Trypanosoma cruzi proteasome chymotrypsin-like activity (TcProtChymo) assay.; also: in the data most compounds retested in dose-response had high values; type: functional; settings: 9.37 µM
T3 sequence (whole entry): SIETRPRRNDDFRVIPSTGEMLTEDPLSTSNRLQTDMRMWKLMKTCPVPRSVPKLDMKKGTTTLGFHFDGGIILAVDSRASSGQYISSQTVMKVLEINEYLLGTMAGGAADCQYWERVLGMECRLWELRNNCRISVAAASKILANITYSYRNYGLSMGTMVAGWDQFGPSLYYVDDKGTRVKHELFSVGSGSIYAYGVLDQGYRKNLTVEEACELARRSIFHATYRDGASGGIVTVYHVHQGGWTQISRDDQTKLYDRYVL

[8] = organism: Homo sapiens; assay: To identify inhibition of the IFN signalling (Jak-Stat) pathway via expression of an eGFP reporter gene under the control of an IFN-stimulated response element (ISRE) containing MxA promoter.; type: functional; settings: 30 µM
[9] = biological target: T4, Tyrosyl-tRNA synthetase, putative (Trypanosoma cruzi (strain CL Brener)) (UniProt Q4DSP6); assay: Trypanosoma cruzi tyrosyl tRNA synthetase (TcYRS) _High Tyrosine SOP; type: functional; settings: 30 µM; also: in the data most compounds retested in dose-response had high values
T4 sequence (whole entry): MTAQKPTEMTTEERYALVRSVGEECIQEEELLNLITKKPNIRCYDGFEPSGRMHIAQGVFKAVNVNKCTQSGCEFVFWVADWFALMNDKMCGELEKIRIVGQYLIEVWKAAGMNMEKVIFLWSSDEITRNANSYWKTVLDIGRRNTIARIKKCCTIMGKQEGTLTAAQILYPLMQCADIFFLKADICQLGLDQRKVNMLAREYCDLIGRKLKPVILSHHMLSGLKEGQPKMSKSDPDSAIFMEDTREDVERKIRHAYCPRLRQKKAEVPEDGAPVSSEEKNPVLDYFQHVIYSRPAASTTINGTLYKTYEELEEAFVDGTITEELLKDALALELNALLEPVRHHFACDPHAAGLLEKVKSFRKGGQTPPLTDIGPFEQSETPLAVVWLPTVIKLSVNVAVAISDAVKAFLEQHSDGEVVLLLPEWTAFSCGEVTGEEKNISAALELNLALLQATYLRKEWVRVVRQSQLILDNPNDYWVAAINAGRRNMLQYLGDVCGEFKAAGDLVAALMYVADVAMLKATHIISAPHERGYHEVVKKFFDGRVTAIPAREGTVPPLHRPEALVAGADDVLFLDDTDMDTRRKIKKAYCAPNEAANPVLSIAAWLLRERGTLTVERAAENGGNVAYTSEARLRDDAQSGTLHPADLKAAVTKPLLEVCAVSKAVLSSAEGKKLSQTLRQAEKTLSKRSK

[10] = biological target: T4, Tyrosyl-tRNA synthetase, putative (Trypanosoma cruzi (strain CL Brener)); assay: Trypanosoma cruzi tyrosyl tRNA synthetase (TcYRS) SOP; type: functional; settings: 30 µM
[11] = biological target: Chromo domain-containing protein 1 (Saccharomyces cerevisiae (strain ATCC 204508 / S288c) (Baker's yeast)) (UniProt P32657); assay: ScCHD-1 Enzyme Inhibition Assay; type: functional; settings: 30 µM; also: in the data most compounds retested in dose-response had high values
Chain of Chromo domain-containing protein 1 (Saccharomyces cerevisiae (strain ATCC 204508 / S288c) (Baker's yeast)) (P32657 whole entry, the tested form may be a part): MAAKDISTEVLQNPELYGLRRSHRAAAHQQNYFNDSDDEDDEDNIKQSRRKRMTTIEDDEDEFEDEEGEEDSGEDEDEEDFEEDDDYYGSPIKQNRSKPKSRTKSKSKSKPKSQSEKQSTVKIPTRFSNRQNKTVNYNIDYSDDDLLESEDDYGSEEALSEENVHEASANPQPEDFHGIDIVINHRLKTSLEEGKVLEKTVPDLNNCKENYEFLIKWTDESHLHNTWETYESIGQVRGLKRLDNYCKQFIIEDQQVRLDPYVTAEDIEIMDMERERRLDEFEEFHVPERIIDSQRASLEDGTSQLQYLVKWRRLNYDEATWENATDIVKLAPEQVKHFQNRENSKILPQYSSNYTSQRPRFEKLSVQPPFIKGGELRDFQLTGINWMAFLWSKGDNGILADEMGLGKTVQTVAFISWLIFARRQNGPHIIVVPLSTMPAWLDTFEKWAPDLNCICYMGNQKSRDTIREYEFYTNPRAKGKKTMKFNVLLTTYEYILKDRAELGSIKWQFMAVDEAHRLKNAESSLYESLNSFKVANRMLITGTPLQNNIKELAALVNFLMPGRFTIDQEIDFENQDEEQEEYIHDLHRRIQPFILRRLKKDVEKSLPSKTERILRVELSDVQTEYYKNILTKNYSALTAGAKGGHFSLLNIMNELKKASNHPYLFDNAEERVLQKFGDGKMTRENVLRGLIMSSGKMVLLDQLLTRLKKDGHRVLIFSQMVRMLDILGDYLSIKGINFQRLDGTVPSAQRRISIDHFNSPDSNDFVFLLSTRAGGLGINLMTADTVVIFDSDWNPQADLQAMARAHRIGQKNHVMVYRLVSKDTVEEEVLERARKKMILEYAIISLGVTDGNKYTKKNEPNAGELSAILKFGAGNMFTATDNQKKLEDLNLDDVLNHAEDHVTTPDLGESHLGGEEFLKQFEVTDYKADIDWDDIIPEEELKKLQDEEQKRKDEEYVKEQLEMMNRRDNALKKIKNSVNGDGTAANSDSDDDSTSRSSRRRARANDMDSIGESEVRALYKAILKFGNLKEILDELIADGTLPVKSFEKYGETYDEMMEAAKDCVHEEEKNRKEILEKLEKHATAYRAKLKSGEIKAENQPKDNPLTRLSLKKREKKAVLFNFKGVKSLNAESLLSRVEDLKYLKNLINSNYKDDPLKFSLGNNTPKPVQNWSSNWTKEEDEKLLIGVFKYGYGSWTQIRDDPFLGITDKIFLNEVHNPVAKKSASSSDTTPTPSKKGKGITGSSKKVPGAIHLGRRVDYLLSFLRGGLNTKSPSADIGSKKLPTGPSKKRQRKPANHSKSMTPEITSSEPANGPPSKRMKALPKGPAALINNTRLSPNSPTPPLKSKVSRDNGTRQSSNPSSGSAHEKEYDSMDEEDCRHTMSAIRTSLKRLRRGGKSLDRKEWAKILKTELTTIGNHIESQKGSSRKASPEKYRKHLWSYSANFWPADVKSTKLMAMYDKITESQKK

Chain of Protein translocase subunit SecA (Escherichia coli (strain K12)) (P10408 whole entry): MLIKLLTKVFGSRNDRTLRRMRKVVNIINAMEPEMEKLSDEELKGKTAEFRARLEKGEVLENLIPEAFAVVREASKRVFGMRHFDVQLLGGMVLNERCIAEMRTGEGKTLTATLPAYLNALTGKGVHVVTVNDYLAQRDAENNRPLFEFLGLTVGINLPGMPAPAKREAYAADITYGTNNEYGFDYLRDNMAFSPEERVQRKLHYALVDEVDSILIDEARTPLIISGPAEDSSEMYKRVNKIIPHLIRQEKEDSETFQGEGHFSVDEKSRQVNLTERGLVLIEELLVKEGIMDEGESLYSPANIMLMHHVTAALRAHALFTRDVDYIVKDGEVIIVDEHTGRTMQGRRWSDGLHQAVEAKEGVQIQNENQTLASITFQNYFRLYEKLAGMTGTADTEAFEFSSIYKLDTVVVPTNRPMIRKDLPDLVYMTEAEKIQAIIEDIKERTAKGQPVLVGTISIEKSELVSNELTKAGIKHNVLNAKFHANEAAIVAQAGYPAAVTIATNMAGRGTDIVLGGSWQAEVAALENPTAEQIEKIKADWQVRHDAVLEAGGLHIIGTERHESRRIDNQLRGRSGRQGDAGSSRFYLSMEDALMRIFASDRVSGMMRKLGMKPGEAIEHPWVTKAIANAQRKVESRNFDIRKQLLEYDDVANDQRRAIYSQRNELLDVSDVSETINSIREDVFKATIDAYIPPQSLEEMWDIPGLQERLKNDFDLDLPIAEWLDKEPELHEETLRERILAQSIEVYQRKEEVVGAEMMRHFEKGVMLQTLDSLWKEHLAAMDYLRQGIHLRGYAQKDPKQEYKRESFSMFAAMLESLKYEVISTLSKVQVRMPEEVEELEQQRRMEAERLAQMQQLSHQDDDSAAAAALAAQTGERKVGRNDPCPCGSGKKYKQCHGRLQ
Chain of Sialic acid-binding Ig-like lectin 9 (Homo sapiens) (Q9Y336 whole entry): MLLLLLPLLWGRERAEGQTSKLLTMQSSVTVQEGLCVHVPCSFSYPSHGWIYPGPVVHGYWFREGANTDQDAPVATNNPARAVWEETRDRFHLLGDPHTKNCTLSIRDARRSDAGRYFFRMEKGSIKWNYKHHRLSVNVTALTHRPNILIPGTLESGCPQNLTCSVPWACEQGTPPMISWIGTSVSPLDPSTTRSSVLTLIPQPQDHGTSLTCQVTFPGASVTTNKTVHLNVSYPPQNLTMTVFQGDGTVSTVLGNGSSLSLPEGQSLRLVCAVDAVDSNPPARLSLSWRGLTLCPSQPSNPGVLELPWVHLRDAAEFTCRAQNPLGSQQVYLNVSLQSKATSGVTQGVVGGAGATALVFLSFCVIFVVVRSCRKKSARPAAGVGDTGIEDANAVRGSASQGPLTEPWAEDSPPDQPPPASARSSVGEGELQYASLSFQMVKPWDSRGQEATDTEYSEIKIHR

| Structure (SMILES) | Percent Effect [1] [%] | Percent Effect [2] [%] | Percent Effect [3] [%] | Percent Effect [4] [%] | Percent Effect [5] [%] | Percent Effect [6] [%] | Percent Effect [7] [%] | Percent Effect [8] [%] | Percent Effect [9] [%] | Percent Effect [10] [%] | Percent Effect [11] [%] |
| --- | --- | --- | --- | --- | --- | --- | --- | --- | --- | --- | --- |
| O=C(NCCn1ccc(-c2ccccn2)n1)C1CC1 | -1.6 | 0 | 8.98 | 2.65 | -3.85 | 5.81 | 2.79 | 7.05 | 3.17 | 3.85 | -0.508 |
| O=C(Nc1ccnc(OC2CCOC2)c1)C1CCC1 (configuration not stated) | -2.23 | -4.17 | -0.181 | 4.31 | -6.32 | 1.32 | 13.3 | 5.01 | -2.1 | -5.13 | 6.48 |
| c1ccc2oc(CCCN3CCCC3Cn3cncn3)nc2c1 (configuration not stated) | -1.49 | 0 | 0.485 | 12.2 | -1.02 | 3.51 | 5.92 | 13.6 | 7.92 | 6.1 | 7.47 |
| CC1(NC(=O)Cc2csc(C(C)(C)C)n2)CCS(=O)(=O)C1 (configuration not stated) | -7.31 | 19.2 | -17.7 | 20.2 | 9.01 | 7.27 | 13.7 | 17.5 | 4.3 | 17.5 | -4.8 |
| Cn1nc(COc2cccnc2)c2c1CCN(c1cnccn1)C2 | -4.47 | 13.5 | -0.741 | 2.04 | 0.293 | 14.3 | 26.2 | 4.97 | 5.41 | 12.8 | -3.43 |
| Cc1cc(CN2CC[C@H]3C(=O)N(c4ccccc4)CCO[C@H]3C2)no1 | -3.31 | 21.3 | 1.48 | -6.56 | -4.92 | -2.1 | 8.37 | 19.1 | 2.13 | 11.5 | -1.25 |
| CS(=O)(=O)NC[C@H]1OC[C@@H]2CCN(Cc3ccc(F)cc3)C[C@@H]21 | 0.854 | 13.3 | 2.13 | -0.611 | -1.74 | -27.8 | 7.35 | 13.4 | 3.12 | 15 | -6.75 |
| CC(NC(=O)NCCCc1n[nH]c(N)c1C#N)c1ccccc1 (configuration not stated) | -5.52 | 22.8 | 48.4 | -3.62 | 3.68 | -11.8 | 14.8 | 7.81 | 6.4 | 24.1 | -5.91 |
| CC(CN1CCCC1)C(=O)N1CCC(c2nccn2CC2CC2)CC1 (configuration not stated) | -4.31 | 13.5 | -3.47 | 27.7 | 10.2 | 2.86 | 16.2 | 5.41 | 7.94 | 21.9 | -11.2 |
| COC(=O)CS(=O)(=O)CCC(=O)N1CCCC1c1ccsc1 (configuration not stated) | -3.22 | 6.94 | -5.88 | 21.4 | 2.82 | -2.21 | 5.44 | -6.88 | 5.26 | 7.69 | -2.96 |
| Cc1cc(C)n(C2CN(CC(O)c3ccc4c(c3)OCO4)C2)n1 (configuration not stated) | -2.6 | -13 | 0.139 | 7.69 | 3.37 | -2.85 | 4.56 | 26.7 | 15.5 | 12.2 | -2.01 |
| CC(=O)N1CCCN(C(=O)NCCc2cc(Cl)cc(Cl)c2)CC1 | -3.3 | -8.86 | 10.6 | 0.0308 | -2.77 | 7.1 | 1.54 | 13.1 | 0 | 2.53 | -17.6 |
| Cc1nn(C)c(N2CCOCC2)c1CNC1CCOc2ccccc21 (configuration not stated) | -4.35 | 10.1 | -4.31 | 8.19 | 1.04 | 0.38 | 2.54 | -11.4 | 7.39 | 11.4 | -3.12 |
| O=C(c1ccc[nH]1)N1C[C@H]2CN(Cc3cccc(F)c3)C(=O)[C@H]2C1 | -2.55 | 13.5 | 9.65 | -6.44 | -2.05 | 6.05 | 20.3 | 13 | 0 | 7.69 | -2.96 |
| Cc1n[nH]c(C2CN(C(=O)c3ccco3)CCO2)n1 (configuration not stated) | -4.76 | 2.63 | 7.87 | 3.79 | 1.07 | 0 | 4.51 | 25.8 | 6.38 | 7.79 | -0.969 |
| Cc1ccc(CNC(=O)Nc2nnc(C)s2)cn1 | -1.62 | 23.7 | 1.54 | -3.95 | 1.03 | 2.16 | 15.1 | 1.76 | 8.37 | 25.9 | -9.14 |
| Cc1cnn(CC2CCCN2C(=O)c2cn(-c3ccccc3)nc2C)c1 (configuration not stated) | -2.73 | 2.7 | -10.7 | 13.6 | 1.6 | -3.61 | -4.32 | -0.766 | 7.39 | 11.1 | -6.26 |
| O=C1NCCN1C1CCN(Cc2ccccn2)CC1 | -1.85 | 0 | -5.58 | 1.53 | -2.12 | 1.91 | 8.62 | 0.116 | 3.7 | 2.44 | -3.18 |
| Cc1cc(C)c(CNC(=O)NCc2ccc3c(c2)CCC3)c(=O)[nH]1 | -1.46 | 10.5 | -2.73 | 4 | -3.38 | 4.6 | 6.85 | 4.84 | 5.39 | 0 | 0.252 |
| O=C(CCNc1ncccn1)NCCOc1ccc2c(c1)CCC2 | -3.51 | 15.8 | -0.433 | -5.56 | -4.39 | -2.52 | 6.68 | 1.31 | 5.42 | 18.5 | -3.74 |
| Cc1cn2nc(N3CCCN(Cc4noc(C)n4)CC3)sc2n1 | -4 | 11.4 | 7.75 | 2.12 | -2.97 | 1.94 | 13.4 | 0.85 | 7.29 | 12.7 | -14.4 |
| CN(C)C(=O)CN(C)C(=O)c1cnc(Cc2ccc(F)cc2)s1 | -5.52 | 0 | -1.38 | -1.9 | -1.07 | 3.12 | 17.8 | -4.01 | 0.546 | 8.64 | -7.08 |
